test system: ZAK; conditions: concentration: 1 μM,replicates: in singlicate; n = 1
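Note: KINOMEscan kinase panel screen.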

Row | SMILES | %Inh [%]
1 | Cc1n[nH]c2ccc(-c3cc(OC[C@@H](N)Cc4ccccc4)cnc3-c3ccoc3)cc12.O=C(O)C(F)(F)F.O=C(O)C(F)(F)F [GSK507358] | 0
2 | Cl.Oc1cc(-c2nc(-c3ccccc3)[nH]c2-c2ccncc2)ccc1Cl [SB-386023] | 25
3 | CCn1c(-c2nonc2N)nc2c(C#CC(C)(C)O)nc(OCCN)cc21.Cl.Cl [GSK902056] | 14
4 | CCN(CC)CCOc1ccc(Nc2ncc3cc(-c4c(Cl)cccc4Cl)c(=O)n(C)c3n2)cc1 [SB-601273] | 94.2
5 | CC(C)Nc1cc(-c2ccc3c(N)n[nH]c3c2)nc(N)n1 [GSK2221681] | 0
6 | C=CC(=O)Nc1cc2c(Nc3ccc(F)c(Cl)c3)ncnc2cc1OCCCN1CCOCC1 [GW781483] | 0
7 | C[C@@H](Oc1cc(-c2cnn(C3CCNCC3)c2)cnc1N)c1c(Cl)ccc(F)c1Cl | 4
8 | CN(C)CCOc1ccc(-c2cc(-c3c[nH]nc3-c3ccccn3)ccn2)cc1 [GW835314] | 60
9 | Cc1cc(C(=O)Nc2ccc(Oc3ccc4nc(NC(=O)C5CC5)cn4n3)cc2)nn1-c1ccccc1 | 48
10 | Cl.Cl.Nc1nc(-c2ccc3c(N)n[nH]c3c2)cc(N2CCCC(NC(=O)c3ccccc3)C2)n1 (centres unmarked) [GSK2286775] | 100
11 | COc1ccc(C[C@@H](CN)NC(=O)c2cc(Br)c(-c3ccnc4[nH]ccc34)s2)cc1.Cl.Cl [GSK1389063] | 0
12 | Cc1cc2cn[nH]c2cc1-c1cccc2c(N)c(C(N)=O)nnc12 | 21
13 | Cl.Cl.NC[C@H](CC1CCCCC1)NC(=O)c1cc(Br)c(-c2ccnc3[nH]ccc23)s1 [GSK1581427] | 0
14 | Cl.Cl.NC[C@H](Cc1ccc(C(F)(F)F)cc1)NC(=O)c1cc(Br)c(-c2ccnc3[nH]ccc23)s1 [GSK1487252] | 0
15 | Cc1occc1-c1nc(N)c(OC[C@@H](N)Cc2c[nH]c3ccccc23)cc1-c1cc2c(C)n[nH]c2cn1 [GSK1660450] | 31
16 | C[C@@H]1CCN(C(=O)CC#N)C[C@@H]1N(C)c1ncnc2[nH]ccc12 | 0
17 | CN(C)CC(O)COc1ccc(Nc2nccc(-c3cnn4nc(N5CCOCC5)ccc34)n2)cc1 (centres unmarked) [GW767488] | 14
18 | CC(C)N1C(=O)Cc2cc(Nc3ncc(C(F)(F)F)c(NCc4cccc(S(C)(=O)=O)c4)n3)ccc21 | 0
19 | CNC(=O)c1ccccc1Sc1ccc2c(/C=C/c3ccccn3)n[nH]c2c1 | 53
20 | NC(=O)c1cc(-c2ccccc2)cc2c(C3CCNCC3)c[nH]c12 [GSK301362] | 0
21 | C[C@H]1Oc2cc(cnc2N)-c2c(nn(C)c2C#N)CN(C)C(=O)c2ccc(F)cc21 | 0
22 | Cc1ccc2c(-c3ccncc3)c(-c3ccc(F)cc3)nn2c1.Cl [GW461484] | 14
23 | CCN(CC)CCCCNc1ncc2cc(-c3c(Cl)cccc3Cl)c(NC(=O)NC(C)(C)C)nc2n1 | 1
24 | O=C(NCCCN1CCOC1=O)c1cnc(NCc2cc(Cl)ccc2Cl)nc1NC1CCCC1 | 10
25 | Nc1nc(Nc2ccccc2)cc(-c2ccc3c(N)n[nH]c3c2)n1 [GSK2225749] | 3
26 | O=C(NCCNc1ccnc(NCc2ccc(F)cc2)n1)c1cc2ccccc2s1 [GSK1379944] | 14

test system: ZAP70; conditions: concentration: 1 μM,replicates: in singlicate; n = 1

Row | SMILES | %Inh [%]
27 | Cc1n[nH]c2ccc(-c3cc(OC[C@@H](N)Cc4ccccc4)cnc3-c3ccoc3)cc12.O=C(O)C(F)(F)F.O=C(O)C(F)(F)F [GSK507358] | 0
28 | Cl.Oc1cc(-c2nc(-c3ccccc3)[nH]c2-c2ccncc2)ccc1Cl [SB-386023] | 15
29 | CCn1c(-c2nonc2N)nc2c(C#CC(C)(C)O)nc(OCCN)cc21.Cl.Cl [GSK902056] | 0
30 | CCN(CC)CCOc1ccc(Nc2ncc3cc(-c4c(Cl)cccc4Cl)c(=O)n(C)c3n2)cc1 [SB-601273] | 63
31 | CC(C)Nc1cc(-c2ccc3c(N)n[nH]c3c2)nc(N)n1 [GSK2221681] | 0
32 | C=CC(=O)Nc1cc2c(Nc3ccc(F)c(Cl)c3)ncnc2cc1OCCCN1CCOCC1 [GW781483] | 31
33 | C[C@@H](Oc1cc(-c2cnn(C3CCNCC3)c2)cnc1N)c1c(Cl)ccc(F)c1Cl | 10
34 | CN(C)CCOc1ccc(-c2cc(-c3c[nH]nc3-c3ccccn3)ccn2)cc1 [GW835314] | 11
35 | Cc1cc(C(=O)Nc2ccc(Oc3ccc4nc(NC(=O)C5CC5)cn4n3)cc2)nn1-c1ccccc1 | 0
36 | Cl.Cl.Nc1nc(-c2ccc3c(N)n[nH]c3c2)cc(N2CCCC(NC(=O)c3ccccc3)C2)n1 (centres unmarked) [GSK2286775] | 0
37 | COc1ccc(C[C@@H](CN)NC(=O)c2cc(Br)c(-c3ccnc4[nH]ccc34)s2)cc1.Cl.Cl [GSK1389063] | 0
38 | Cc1cc2cn[nH]c2cc1-c1cccc2c(N)c(C(N)=O)nnc12 | 32
39 | Cl.Cl.NC[C@H](CC1CCCCC1)NC(=O)c1cc(Br)c(-c2ccnc3[nH]ccc23)s1 [GSK1581427] | 0
40 | Cl.Cl.NC[C@H](Cc1ccc(C(F)(F)F)cc1)NC(=O)c1cc(Br)c(-c2ccnc3[nH]ccc23)s1 [GSK1487252] | 0
41 | Cc1occc1-c1nc(N)c(OC[C@@H](N)Cc2c[nH]c3ccccc23)cc1-c1cc2c(C)n[nH]c2cn1 [GSK1660450] | 0
42 | C[C@@H]1CCN(C(=O)CC#N)C[C@@H]1N(C)c1ncnc2[nH]ccc12 | 0
43 | CN(C)CC(O)COc1ccc(Nc2nccc(-c3cnn4nc(N5CCOCC5)ccc34)n2)cc1 (centres unmarked) [GW767488] | 36
44 | CC(C)N1C(=O)Cc2cc(Nc3ncc(C(F)(F)F)c(NCc4cccc(S(C)(=O)=O)c4)n3)ccc21 | 62
45 | CNC(=O)c1ccccc1Sc1ccc2c(/C=C/c3ccccn3)n[nH]c2c1 | 0
46 | NC(=O)c1cc(-c2ccccc2)cc2c(C3CCNCC3)c[nH]c12 [GSK301362] | 0
47 | C[C@H]1Oc2cc(cnc2N)-c2c(nn(C)c2C#N)CN(C)C(=O)c2ccc(F)cc21 | 0
48 | Cc1ccc2c(-c3ccncc3)c(-c3ccc(F)cc3)nn2c1.Cl [GW461484] | 0
49 | CCN(CC)CCCCNc1ncc2cc(-c3c(Cl)cccc3Cl)c(NC(=O)NC(C)(C)C)nc2n1 | 0
50 | O=C(NCCCN1CCOC1=O)c1cnc(NCc2cc(Cl)ccc2Cl)nc1NC1CCCC1 | 0
51 | Nc1nc(Nc2ccccc2)cc(-c2ccc3c(N)n[nH]c3c2)n1 [GSK2225749] | 0
52 | Cc1ccc(-n2nc(C(C)(C)C)cc2NC(=O)Nc2ccc(OCCN3CCOCC3)c3ccccc23)cc1 [GW839464] | 0
53 | O=C(NCCNc1ccnc(NCc2ccc(F)cc2)n1)c1cc2ccccc2s1 [GSK1379944] | 0

Reference: publication PMC5540273 (PLoS ONE, 2017)
